Values joined by “and” are separate entries in the source; they are usually repeats but may differ in a detail not shown here. Identical values can stand only once. Records with an inconclusive call do not appear. A call without a number means that no potency is given here. A number with no mark means an inactive call. Active and inactive are the calls of the source. Calls come from the whole dose curve; as a rule, active = well fitted curve in the direction sought with a large enough effect in the repeat runs; inconclusive = weak or mixed curves; inactive = no such curve, though single readings can be large; an effect the other way counts as inactive or inconclusive.
How the values were obtained:
[1] = qHTS assay to identify small molecule antagonists of the retinoid acid receptor (RAR) signaling pathway - cell viability counter screen (AID 1159551); note: nearly all actives have a fitted effect of over 35% in size; note: potency is the fitted concentration of half-maximal effect
How it was run: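 In this counter screen, the RARE-luciferase line C3RL4 was exposed for 6 h at 37 C and 5% CO2 to compounds with retinol at 1 uM final. Cellular ATP, read by luminescence, served as the viability measure.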

[2] = qHTS assay to identify small molecule antagonists of the retinoic acid receptor (RAR) signaling pathway (AID 1159552; note: nearly all actives have a fitted effect of over 50% in size; note: potency is the fitted concentration of half-maximal effect)
How it was run: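 C3RL4 RARE-luc cells, overnight plating; retinol 1 uM final added right after compound; 6 hr 37 C; luciferase read at 30 min RT.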

[3] = qHTS assay to identify small molecule agonists of the retinoic acid receptor (RAR) signaling pathway (AID 1159553); note: potency is the fitted concentration of half-maximal effect
How it was run: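 In this cell-based screen, 1,000 C3RL4 cells per well were cultured overnight, dosed with test chemicals in DMSO for 6 hr, and assessed for RARE luciferase luminescence.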

[4] = qHTS assay to identify small molecule antagonists of the estrogen related receptor (ERR) signaling pathway from Tox21 library - cell viability counter screen (AID 1224834); note: nearly all actives have a fitted effect of over 30% in size; note: potency is the fitted concentration of half-maximal effect
How it was run: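 Counter screen run in ERR cells (2,000 cells/well): cells pre-incubated 6 h, then treated with compounds for 17.5 h at 37 C. Fluorescence was read 30 min after CellTiter-Fluor addition.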

[5] = qHTS assay to identify small molecule antagonists of the estrogen related receptor (ERR) signaling pathway - cell viability counter screen (AID 1224818); note: series mostly up to about 46 µM
How it was run: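 Viability of ERR cells, CellTiter-Fluor fluorescence; 17.5 h compound exposure at 37 C, DMSO vehicle; 30 min reagent incubation at 37 C/5% CO2.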

[6] = qHTS assay to identify small molecule antagonists of the estrogen related receptor signaling pathway with the pleiotropic PPARgamma coactivator (PGC) cell viability counter screen (AID 1224822; note: series mostly up to about 46 µM)
How it was run: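 17.5 h compound treatment of PGC/ERR cells at 37 C; readout CellTiter-Fluor fluorescence; run alongside the PGC/ERR antagonist screen to flag cytotoxic compounds.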

Compound: O=C(Cl)OCCOCCOC(=O)Cl
- Potency [1]: inactive
- Potency [2]: 12.2 µM (active)
- Potency [3]: inactive
- Potency [4]: inactive

Compound: COCc1cnc(C2=NC(C)(C(C)C)C(=O)N2)c(C(=O)O)c1 (stereo not given)
- Potency [1]: inactive
- Potency [2]: inactive
- Potency [3]: inactive
- Potency [4]: inactive

Compound: C=CC(=O)NC(C)(C)CC(C)=O
- Potency [1]: inactive
- Potency [2]: inactive
- Potency [3]: inactive
- Potency [4]: inactive

Compound: N#CC(C#N)=Cc1ccc(O)c(O)c1
- Potency [1]: inactive
- Potency [3]: 26.6 µM (active)
- outcome [5]: inactive
- outcome [6]: inactive
- Potency [4]: inactive

Compound: CCCCOC(=O)CCC(=O)OCCCC
- Potency [1]: inactive
- Potency [3]: inactive
- Potency [4]: inactive

Compound: O=C(O)C(F)(F)C(F)(F)C(F)(F)C(F)(F)C(F)(F)C(F)(F)C(F)(F)C(F)(F)F
- Potency [1]: inactive
- Potency [3]: inactive
- Potency [4]: inactive

Compound: Cc1nc2ccccc2c(=O)n1-c1ccccc1Cl
- Potency [1]: inactive
- Potency [3]: inactive
- Potency [4]: 21.2 µM (active)

Compound: CN[C@@H](C)[C@H](O)c1ccccc1
- Potency [1]: inactive
- Potency [3]: inactive
- Potency [4]: inactive

Compound: C=CCN1C[C@H](C)N([C@H](c2ccc(C(=O)N(CC)CC)cc2)c2cccc(OC)c2)C[C@H]1C
- Potency [1]: inactive
- Potency [3]: inactive
- Potency [4]: inactive

Compound: CN1CC[C@]23c4c5ccc(O)c4O[C@H]2[C@@H](O)C=C[C@H]3[C@H]1C5
- Potency [1]: inactive
- Potency [3]: inactive
- Potency [4]: inactive

Compound: CC(C)c1ccc(OP(=O)(Oc2ccc(C(C)C)cc2)Oc2ccc(C(C)C)cc2)cc1
- Potency [1]: inactive
- Potency [3]: inactive

Compound: COC1CC(=C(c2cccs2)c2cccs2)C[N+](C)(C)C1 (stereo not given)
- Potency [1]: inactive
- Potency [3]: inactive
- Potency [4]: inactive

Compound: CCC(C)(C)c1ccc(O)c(C(C)(C)CC)c1
- Potency [1]: 53.9 µM (active) and 30.6 µM (active)
- Potency [2]: 24.3 µM (active)
- Potency [4]: 48 µM (active)

Compound: COC(=O)Cc1ccccc1
- Potency [1]: inactive
- Potency [3]: inactive
- Potency [4]: inactive

Compound: CCOP(=O)(O)C(N)=O
- Potency [1]: inactive
- Potency [3]: inactive
- Potency [4]: inactive

Compound: CCCCC(CC)COC(=O)c1c(Br)c(Br)c(Br)c(Br)c1C(=O)OCC(CC)CCCC (stereo not given)
- Potency [1]: inactive
- Potency [3]: inactive
- Potency [4]: inactive

Compound: CN(C1CCCCC1)C1CCCCC1
- Potency [1]: inactive
- Potency [2]: inactive
- Potency [4]: inactive

Compound: CCCCC(CC)CO[N+](=O)[O-] (stereo not given)
- Potency [1]: inactive
- Potency [3]: inactive
- Potency [4]: inactive

Compound: CCNC(=O)NC(=O)/C(C#N)=N/OC
- Potency [1]: inactive
- Potency [3]: inactive
- Potency [4]: inactive

Compound: CC(C)(c1ccccc1)c1cc(-n2nc3ccccc3n2)c(O)c(C(C)(C)c2ccccc2)c1
- Potency [1]: inactive
- Potency [2]: inactive
- Potency [3]: inactive
- Potency [4]: inactive

Compound: O=S(=O)(c1ccccc1)c1ccccc1
- Potency [1]: inactive
- Potency [3]: inactive
- Potency [4]: inactive

Compound: ClCc1ccccc1Cl
- Potency [1]: inactive
- Potency [3]: inactive
- Potency [4]: inactive

Compound: FC(Cl)(Cl)C(F)(Cl)Cl
- Potency [1]: inactive
- Potency [3]: inactive
- Potency [4]: inactive

Compound: Cc1ccc2c(C)cccc2c1
- Potency [1]: inactive
- Potency [3]: inactive
- Potency [4]: inactive

Compound: C=C(Cl)Cl
- Potency [1]: inactive
- Potency [3]: inactive
- Potency [4]: inactive

Compound: CN1CC[C@]23c4c5ccc(O)c4O[C@H]2[C@@H](O)CC[C@H]3[C@H]1C5
- Potency [1]: inactive
- Potency [2]: inactive
- Potency [4]: inactive

Compound: C1CCNCC1
- Potency [1]: inactive
- Potency [3]: inactive
- Potency [4]: inactive

Compound: CON(C)C(=O)Nc1ccc(Cl)cc1
- Potency [1]: inactive
- Potency [2]: inactive
- Potency [4]: inactive

Compound: c1ccc2c(c1)-c1cccc3cccc-2c13
- Potency [1]: inactive
- Potency [3]: inactive
- Potency [4]: inactive

Compound: SCc1ccccc1
- Potency [1]: inactive
- Potency [2]: inactive
- Potency [4]: inactive

Compound: O=C(N/N=C/c1ccc([N+](=O)[O-])o1)c1cc([N+](=O)[O-])cc([N+](=O)[O-])c1O
- Potency [1]: inactive
- Potency [2]: inactive
- Potency [4]: 11.9 µM (active)

Compound: O=C1c2ccccc2C(=O)N1SC(Cl)(Cl)Cl
- Potency [1]: 53.7 µM (active) and 30.6 µM (active)
- Potency [2]: 17 µM (active) and 15.4 µM (active)
- Potency [4]: 24 µM (active) and 27.3 µM (active)

Compound: C[N+](C)(C)CCOC(=O)C(O)(c1ccccc1)c1ccccc1
- Potency [1]: inactive
- Potency [3]: inactive
- Potency [4]: inactive

Compound: CCCN(CCC)C(=O)Cc1c(-c2ccc(Cl)cc2)nc2ccc(Cl)cn12
- Potency [1]: inactive
- Potency [3]: inactive

Compound: O=C1CC[C@@]2(O)[C@H]3Cc4ccc(O)c5c4[C@@]2(CCN3CC2CC2)[C@H]1O5
- Potency [1]: inactive
- Potency [3]: inactive
- Potency [4]: inactive

Compound: CCCSP(=S)(OCC)Oc1ccc(SC)cc1 (stereo not given)
- Potency [1]: inactive
- Potency [2]: inactive
- Potency [4]: inactive

Compound: CCOP(=S)(S)OCC
- Potency [1]: inactive
- Potency [2]: inactive
- Potency [4]: inactive

Compound: Cc1nc(N(C)C)nc(OC(=O)N(C)C)c1C
- Potency [1]: inactive
- Potency [2]: inactive
- Potency [3]: inactive
- Potency [4]: inactive

Compound: O=C(Cc1ccccc1)c1ccccc1
- Potency [1]: inactive
- Potency [2]: inactive
- Potency [4]: inactive

Compound: Cc1cnc(C2=NC(C)(C(C)C)C(=O)N2)c(C(=O)O)c1 (stereo not given)
- Potency [1]: inactive
- Potency [3]: inactive
- Potency [4]: inactive

Compound: O=C(NCNC(=O)NC1C(=O)NC(=O)N1CO)NC1C(=O)NC(=O)N1CO (stereo not given)
- Potency [1]: inactive
- Potency [3]: inactive
- Potency [4]: inactive

Compound: CCc1ccccc1N
- Potency [1]: inactive
- Potency [2]: inactive
- Potency [4]: inactive

Compound: CCCCC1C(=O)NC(=O)N(C2CCCCC2)C1=O (stereo not given)
- Potency [1]: inactive
- Potency [3]: inactive
- Potency [4]: inactive

Compound: C=CCSSCC=C
- Potency [1]: inactive
- Potency [3]: inactive
- Potency [4]: inactive

Compound: CC[N+]1(CCOC(=O)C(O)(c2ccccc2)c2ccccc2)CCCCC1
- Potency [1]: inactive
- Potency [3]: inactive
- Potency [4]: inactive

From PubChem BioAssay (Tox21)
